37 molecules from PubChem BioAssay (NCI) can be followed below.

About 79,000 compounds went through this panel and 15% of them were active in at least one assay; those are over-represented in the sample as a whole. Unmarked numbers belong to inactive results. The source made the active and inactive calls. No stated cut-off is given here; in the data, active means growth inhibition above about 70%; inactive means the rest. Where a SMILES comes first, the peptide text is derived from it. The star is where a group is joined. Boc = CC(C)(C)OC(=O)*; OBn = c1ccc(CO*)cc1

Test [1] can be described thus: NCI Yeast Anticancer Drug Screen. Data for the rad50 strain (AID 155).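 Further: 0% = growth of vehicle-only cultures of the same strain.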 The note with it: S. cerevisiae rad50 strain growth inhibition; at 50.0 µM; stronger effect = higher value. An outline of the steps:
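Yeast carrying a defined DNA repair defect were exposed to test compounds, and growth was compared with vehicle-treated controls to give percent inhibition.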

The nature of test [2]: NCI Yeast Anticancer Drug Screen. Data for the mec2-1 strain (AID 157). Particulars: S. cerevisiae mec2-1 strain, at 50.0 µM, stronger effect = higher value. An outline of the steps: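 mec2-1 yeast strain, carrying an alteration in DNA damage repair or cell cycle control, was exposed to compounds; growth inhibition was measured relative to vehicle-treated controls.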
A short description of test [3]: NCI Yeast Anticancer Drug Screen. Data for the sgs1 mgt1 strain (AID 161).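 Further: 0% = growth of cultures given vehicle only.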 The note with it: S. cerevisiae sgs1 mgt1 strain, at 50.0 µM, stronger effect = higher value. The essentials: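 This yeast growth screen uses a strain with defined DNA-repair lesions; compound-treated growth is compared with vehicle-treated growth.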
The nature of test [4]: NCI Yeast Anticancer Drug Screen. Data for the cln2 rad14 strain (AID 165).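 Further: 0% = growth equal to vehicle treated cultures.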 Particulars: S. cerevisiae cln2 rad14 strain, at 50.0 µM, stronger effect = higher value. An outline of the steps: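 Yeast carrying cln2 and rad14 alterations (cell cycle control and DNA damage repair) were exposed to compounds. Growth inhibition was measured against vehicle-treated controls.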
Test [5] is described as follows: NCI Yeast Anticancer Drug Screen. Data for the bub3 strain (AID 167). The note with it: S. cerevisiae bub3 mutant strain, at 50.0 µM, stronger effect = higher value. An outline of the steps:
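Compounds were applied to a genetically altered yeast strain carrying a cell-cycle control defect. Growth inhibition was scored against vehicle-treated controls.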

Test [6] is described as follows: NCI Yeast Anticancer Drug Screen. Data for the mlh1 rad18 strain (AID 175). The note with it: S. cerevisiae mlh1 rad18 strain growth inhibition; at 50.0 µM; stronger effect = higher value. An outline of the steps: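 Growth inhibition of the yeast strain was measured after compound exposure and expressed relative to vehicle-treated controls. The strain carries defined defects in DNA damage repair.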

As to `CC(C)c1ccc(C(O)C2CC2)cc1` (configuration not stated), the growth inhibition in test [1] was -14.3%; in test [2], -40.8%; in test [3] it was -15.2%; in test [4], 3.05%; in test [5], -19.6%; in test [6] it was -11.6%.
For the molecule `COc1cc2c(cc1OC)C1(c3ccccc3)ON=C(c3ccccc3)N1CS2` (configuration not stated), the growth inhibition was -14.1% in test [1]; -12.4% in test [2]; 8.95% in test [3]; -32.4% in test [4]; -7.05% in test [5]; -11.1% in test [6].
For `CC(=O)NNC(=S)N/C=C(\C#N)S(=O)(=O)c1ccc(C)cc1`, the growth inhibition is -44.5% in test [1]; -26.4% in test [2]; -35.5% in test [3]; -61.3% in test [4]; -25.8% in test [5]; -37.6% in test [6].
For the molecule `CC(=O)OCCOCNC(=S)N/N=C(\C)c1cccs1`, the growth inhibition is 10.3% in test [1]; -13.6% in test [2]; 4.8% in test [3]; 34.1% in test [4]; 4.3% in test [5]; -8.95% in test [6].
As for `Cc1ccc(N=Nc2c(N)ccc3ccccc23)cc1`, the growth inhibition in test [1] is 90.5% (active); in test [2], 87.2% (active); in test [3], 89.6% (active); in test [4], 84.2% (active); in test [5], 87% (active); in test [6], 86.5% (active).
`C#CCN(CCO)Cc1ccccc1`: the growth inhibition in test [1] is -3.4%; in test [2] it was -18.6%; in test [3] it was -3.75%; in test [4], 9.25%; in test [5], -4%; in test [6], 2.7%.
Regarding `C/C(=C\C(N)=O)C(C)(C)C`, the growth inhibition is 4.15% in test [1]; -2.25% in test [2]; 9.35% in test [3]; 10.3% in test [4]; 21.9% in test [5]; -41.1% in test [6].
With `CC(CNC(=O)c1ccccc1)(CNC(=O)c1ccccc1)[N+](=O)[O-]`, the growth inhibition in test [1] was 8.95%; in test [2] it was 1.35%; in test [3], -3.2%; in test [4], 6.75%; in test [5], 0.8%; in test [6], 3.85%.
Take `CCCCCc1ccccn1`: the growth inhibition in test [1] is 0.9%; in test [2] it was 19.1%; in test [3], -25.4%; in test [4], -29.3%; in test [5] it was 12.1%; in test [6], -11.2%.
With `CC(=O)O[C@]12CCCCCC1C1(O)C(O)CCC[C@H]12` (some centres not stated), the growth inhibition is -29.4% in test [1]; -19.9% in test [2]; -54.8% in test [3]; 17.6% in test [4]; -26.1% in test [5]; -47.3% in test [6].
Take `CC#Cc1c(C#CC)c(OC)c2c(c1OC)C(=O)c1ccccc1C2=O`: the growth inhibition in test [1] was -20.9%; in test [2], -29.3%; in test [3], -26.2%; in test [4], 3.3%; in test [5], -8.2%; in test [6], -25.1%.
As for `COC(=O)C1=C(C(=O)OC)SC(=C2c3ccsc3-c3sccc32)S1`, the growth inhibition in test [1] was -31.3%; in test [2], -6.2%; in test [3], -7.45%; in test [4], 19%; in test [5], 1.3%; in test [6], -4.5%.
With `O=c1cnc2c(ccc3ccccc32)[nH]1`, the growth inhibition in test [1] was -2.7%; in test [2], -20.8%; in test [3] it was -16.1%; in test [4], 6.55%; in test [5], 8.4%; in test [6], -5.95%.
As to `COC(=O)c1ccc(C(=O)O)cc1`, the growth inhibition was 5.35% in test [1]; -2.65% in test [2]; -8.15% in test [3]; -6.55% in test [4]; 0.65% in test [5]; -6.5% in test [6].
On to `N#CCCN(c1ccc(C=O)cc1)S(=O)(=O)c1ccccc1`, for which the growth inhibition was -0.1% in test [1]; -13% in test [2]; -1.75% in test [3]; 5.75% in test [4]; -13.4% in test [5]; -15.7% in test [6].
As to `COC(=O)CCC(N)C(=O)O` (configuration not stated), the growth inhibition in test [1] is 10.2%; in test [2] it was -11.2%; in test [3], -7.15%; in test [4], -10.3%; in test [5] it was -24.9%; in test [6] it was -4.2%.
For the molecule `CCCc1c(O)cccc1O`, the growth inhibition was 13.8% in test [1]; 6.55% in test [2]; 16.9% in test [3]; 0.9% in test [4]; -5.55% in test [5]; 11% in test [6].
With `O=C(Nn1c(-c2ccccc2)nc2ccccc2c1=O)c1ccc([N+](=O)[O-])cc1`, the growth inhibition was -1.9% in test [1]; 14.6% in test [2]; 4.6% in test [3]; -1% in test [4]; 17.2% in test [5]; 13.9% in test [6].
Regarding `Cc1cc(O)oc(=O)c1`, the growth inhibition in test [1] was -7.7%; in test [2], -15.1%; in test [3] it was -7.2%; in test [4], -44.4%; in test [5], 1.85%; in test [6], -4.85%.
`O=C(/C=C/C(=O)NCCc1ccccc1)NCCc1ccccc1`: the growth inhibition in test [1] is -13.4%; in test [2] it was 0.85%; in test [3], 9.15%; in test [4] it was -7.45%; in test [5], 46.4%; in test [6], 17.4%.
As to `CC(C)([NH-])C[NH-].[Cl][Pt+2][Cl]`, the growth inhibition in test [1] is -17.1%; in test [2], -18.8%; in test [3], -24.5%; in test [4] it was -23.4%; in test [5], -3.8%; in test [6], 5.1%.
In the case of `CC(=O)Nc1ccc(C(=O)NN2C(=O)C(Cl)/C2=C/c2ccco2)cc1` (configuration not stated), the growth inhibition in test [1] was 1.1%; in test [2], -8.55%; in test [3], -28.8%; in test [4], -4.75%; in test [5], -22.8%; in test [6], -20.4%.
With `C=CCn1c(=S)sc2c(=O)[nH]cnc21`, the growth inhibition in test [1] is 14.6%; in test [2] it was 1.7%; in test [3] it was 25.8%; in test [4] it was 22.3%; in test [5] it was 8.15%; in test [6], 11.4%.
Take `CCCCCCCCCCCCCCCCCCCCCC`: the growth inhibition in test [1] was -28.1%; in test [2], -26.1%; in test [3], -8.7%; in test [4] it was 0%; in test [5], -25.9%; in test [6], -18.1%.
On to `CC1=CC(=O)C(=Ic2ccccc2)C(=O)O1`, for which the growth inhibition in test [1] is 11.2%; in test [2] it was -8.25%; in test [3], 4.6%; in test [4], 9.65%; in test [5], -3.85%; in test [6] it was 14.6%.
Regarding `CNC1C(O)C(OC2C(N)CC(N)C(OC3OC(CN)=CCC3N)C2O)OCC1(C)O` (configuration not stated), the growth inhibition in test [1] is -17.3%; in test [2], -43.3%; in test [3], -34.1%; in test [4] it was -15.6%; in test [5] it was -25.8%; in test [6] it was -5.15%.
With `O=[N+]([O-])c1ccc(/C=C/c2csnn2)cc1`, the growth inhibition in test [1] was -16.7%; in test [2] it was -31.8%; in test [3], -13.8%; in test [4], 22%; in test [5], 2%; in test [6] it was -24.6%.
On to `Nc1c2c(nn1-c1ccccc1)C(=O)N(CCc1ccccc1)C2`, for which the growth inhibition in test [1] is 0.25%; in test [2] it was 14.2%; in test [3] it was -6.05%; in test [4], -0.65%; in test [5] it was -3.25%; in test [6], -1.4%.
With `Cc1cc(O)c(C(c2ccc(C#N)cc2)c2c(O)cc(C)[nH]c2=O)c(=O)[nH]1`, the growth inhibition in test [1] was -1.05%; in test [2], -31.9%; in test [3], 1.95%; in test [4], -6.2%; in test [5] it was 4.6%; in test [6] it was -6.35%.
Take `CC(c1ccccc1)C1CC(=O)N(C)C1=O` (configuration not stated): the growth inhibition in test [1] is 7.85%; in test [2] it was -15%; in test [3], 0.45%; in test [4], -19.9%; in test [5] it was -23.8%; in test [6], 2.35%.
With `N#CCCN(CCC#N)c1ccc(C=O)cc1`, the growth inhibition is 20.3% in test [1]; 8.05% in test [2]; 17.2% in test [3]; -4.25% in test [4]; 26.6% in test [5]; 13.6% in test [6].
Regarding `CC(C)CC(NC(=O)OC(C)(C)C)C(=O)NC(CC(=O)OCc1ccccc1)C(=O)OCc1ccccc1` (stereo not drawn) (Boc-Leu-Asp(OBn)-OBn; configuration not given here), the growth inhibition is 26.3% in test [1]; -7.25% in test [2]; 15.5% in test [3]; 2.2% in test [4]; 15.8% in test [5]; 33.5% in test [6].
As for `CCC(C)(O)C(=O)O` (configuration not stated), the growth inhibition in test [1] was 9.8%; in test [2], -9.4%; in test [3] it was -32.4%; in test [4], -4.75%; in test [5], -13.3%; in test [6], -15.2%.
As for `Cc1cc(Cl)c(Cl)cc1N`, the growth inhibition was -11.6% in test [1]; -7.2% in test [2]; 5.6% in test [3]; -9.65% in test [4]; 12.1% in test [5]; 12.4% in test [6].
Regarding `BrCCC1CCCCCC1`, the growth inhibition was 8.75% in test [1]; -5.4% in test [2]; 5.85% in test [3]; 6.05% in test [4]; -4.25% in test [5]; 1.3% in test [6].
Turning to `O=C(COc1c(Cl)c(Cl)c(Cl)c(Cl)c1Cl)Nc1cccc(Cl)c1`, the growth inhibition in test [1] is 18.9%; in test [2], 2%; in test [3], 5.25%; in test [4], 15.2%; in test [5], 21.3%; in test [6], 22.8%.
As for `CCN(CC)c1ncnc2c1cnn2C`, the growth inhibition in test [1] was -14.8%; in test [2], -14.4%; in test [3] it was 8.75%; in test [4], 11%; in test [5], -15.9%; in test [6] it was -28%.
